Calls of active or inactive are those of the source.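 Rule for the calls: active = visually confirmed hit in the image check and inhibition above 20%; inconclusive = visually confirmed hit but inhibition not above 20%; inactive = no visual hit in the image check.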
test: inhibitors of E-selectin induction by TNFa, primary screen, imaging, HUVEC, immunofluorescence, MLSMR starter and 10KST1 sets (AID 487); conditions: HUVEC TNFalpha-induced E-selectin immunofluorescence imaging, at 2 µM; inhibition: stronger effect = higher value; nuclei count: measured here: cell number, toxicity;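 for inhibition: signal is fraction of cell area covered by stained E-selectin grains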;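 for nuclei count: 100% = median nuclei count of all wells on the same plate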

Row | SMILES | nuclei count [%] | inhibition
1 | O=C(CSc1ncnc2ccccc12)N1CCN(c2ccccc2)CC1 | 108 | 9.1% (inactive)
2 | Nc1ncnc2nc(SCCN3CCCCC3)[nH]c12 | 92.4 | -0.1% (inactive)
3 | CCN(CC)S(=O)(=O)N1CCC(C(=O)NCC2COc3ccccc3O2)CC1 (configuration not stated) | 115 | -27.8% (inactive)
4 | Cc1cc(NC(=O)Cn2cnc3c2c(=O)n(C)c(=O)n3C)n(-c2ccccc2)n1 | 68.4 | 22.7% (inactive)
5 | O=C(CSc1nnc(Cn2cnc3ccccc32)o1)c1ccccc1 | 52 | 82.5% (inactive)
6 | O=C(c1nc2n(n1)C(c1ccc(Cl)cc1)C=C(c1ccccc1)N2)N1CCOCC1 (configuration not stated) | 110 | 14.2% (inactive)
7 | N#Cc1cc2sc3nnc(-c4ccncc4)n3c2cc1C#N | 77.1 | 22.9% (inactive)
8 | COC(=O)C(C)Oc1ccc2c3c(c(=O)oc2c1)CCCCC3 (configuration not stated) | 103 | -170% (inactive)
9 | COc1cccc(-c2cc(C(=O)Nc3cc(C)n(Cc4ccc(Cl)cc4)n3)no2)c1 | 100 | 38.9% (inactive)
10 | CCn1ncc(C2=NOC(C(=O)NCc3ccc(Cl)cc3)C2)c1C (configuration not stated) | 102 | -240% (inactive)
11 | CCOC(=O)N1CCN(C(=O)CN(C)S(=O)(=O)c2ccc(OC)c(OC)c2)CC1 | 102 | 17.8% (inactive)
